Rows were chosen to be rich in hits. Some 0.96% of all compounds tested hit in one or more screens of this group.
Phagocytosis inh – inhibitors of macrophage phagocytosis, primary screen, imaging, J774A.1 cells, IgG beads; J774A.1 macrophage IgG-bead phagocytosis; 110,000 compounds, 0.07% hits; inhibition, % at 5 µM;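 active = inhibition above the mean of the plate negative controls plus 5 SD, cut at about 13% in these data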;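 also: phagocytic index as fraction of beads internalized from green versus red external bead signal; plate controls were DMSO negative control for no effect and cytochalasin-D positive control for full effect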
E-sel TNF inh – E-selectin induction blockers in HUVEC – imaging, immunofluorescence, high content, primary screen. HUVEC TNFa-induced E-selectin immunofluorescence. inhibition, % at 2 µM. 120,000 compounds, 0.71% hits. AID 1246, 2008;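 active = inhibition above the batch mean plus 3 SD, and confirmed as a hit on visual image review, cut at about 43% in these data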;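 also: 0% = TNF-stimulated DMSO wells and 100% = unstimulated control wells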
SDO1 yeast rescue – growth rescue of sdo1-depleted yeast, primary screen, S. cerevisiae, bone marrow failure model; S. cerevisiae sdo1-depleted JHY4D growth rescue, OD600 30 h; active compounds read high; pdr5 snq2 efflux-pump mutant strain; 140,000 compounds, 0.21% hits; z-score at 10 µM;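 active = z-score above 3 at both the 24 hr and the 30 hr optical density reads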;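 also: z-score against mean and SD of all compound wells on the same plate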
sEH inh – soluble epoxide hydrolase inhibitors, primary screen, biochemical, human sEH; Bifunctional epoxide hydrolase 2 (Homo sapiens), P34913; recombinant human sEH enzymatic activity assay; inhibition, % at 2 µM; 91,000 compounds, 0.34% hits; in the data active = inhibition above about 80%
Target sequence (P34913 whole entry, looked up): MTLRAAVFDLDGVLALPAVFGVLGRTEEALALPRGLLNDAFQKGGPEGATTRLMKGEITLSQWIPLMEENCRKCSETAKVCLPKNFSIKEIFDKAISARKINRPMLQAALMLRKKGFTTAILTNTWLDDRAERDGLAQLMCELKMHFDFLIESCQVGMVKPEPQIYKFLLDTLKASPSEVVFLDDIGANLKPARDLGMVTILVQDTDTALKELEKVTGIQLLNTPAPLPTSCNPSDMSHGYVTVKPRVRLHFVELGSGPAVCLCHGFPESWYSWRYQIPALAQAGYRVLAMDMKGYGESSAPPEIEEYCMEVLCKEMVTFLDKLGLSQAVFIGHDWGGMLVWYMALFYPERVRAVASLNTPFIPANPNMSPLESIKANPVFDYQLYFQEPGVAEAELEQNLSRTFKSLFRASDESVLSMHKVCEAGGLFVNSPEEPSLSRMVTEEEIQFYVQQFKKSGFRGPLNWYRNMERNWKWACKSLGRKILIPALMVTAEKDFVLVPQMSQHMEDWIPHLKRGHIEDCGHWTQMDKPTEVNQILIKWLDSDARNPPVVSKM
sEH activator – soluble epoxide hydrolase activators, primary screen, biochemical, human sEH; purified human sEH enzymatic activity, activator screen; activation, % at 2 µM; 91,000 compounds, 0.04% hits; in the data active = activation above about 37%
cytoskel mod – modifiers of F-actin cytoskeleton organization, primary screen, imaging, HUVEC, phalloidin staining, high-content imaging; 91,000 compounds, 0.18% hits; HUVEC TNFa F-actin phalloidin imaging; inhibition, % at 2 µM;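 active = inhibition above the batch mean plus 3 SD and confirmed as a hit by visual image inspection, cut at about 30% in these data, passing the limit was not always enough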
The depositor's hits bear a star; [ ] = another dose, or the depositor's remark.

`CC1CCCC(NC(=O)CSc2nnnn2C)C1C` (stereo unspecified) gave Phagocytosis inh 0.3, SDO1 yeast rescue -0.88 and cytoskel mod 3.4.
For O=C(Nc1cccc(Cl)c1)c1ccc(F)c(S(=O)(=O)N2CCN(c3ccccn3)CC2)c1 the results were Phagocytosis inh -3.7, E-sel TNF inh 0.9 and SDO1 yeast rescue -1.33.
Screening N#Cc1ccc(-c2cccnc2)nc1SCc1ccc(Cl)c(Cl)c1 returned Phagocytosis inh -15.1, E-sel TNF inh 67.1* and SDO1 yeast rescue -0.83.
Screening O=C(NC(C(=O)c1ccccc1)N1CCOCC1)c1ccccc1 (stereo unspecified) returned Phagocytosis inh 0.1, E-sel TNF inh 99.8* and SDO1 yeast rescue 1.23.
`Cn1nnnc1SCC(=O)Nc1cc(C(C)(C)C)nn1-c1ccccc1` gave Phagocytosis inh -0.6, SDO1 yeast rescue 0.43, sEH inh -12.3, sEH activator 16.0 and cytoskel mod -63.4.
Screening CC1(C)CCCC(C)(C)N1CC(O)COCCOc1ccc(Br)cc1 (stereo unspecified) returned Phagocytosis inh -0.5 and SDO1 yeast rescue 1.02.
For O=C(Cn1nnc2ccccc21)Nc1ccccc1[N+](=O)[O-] the results were E-sel TNF inh 5.0.
Screening CCN(CC)C(C(=O)Nc1ccc(C(C)C)cc1)c1ccc2c(c1)OCO2 (stereo unspecified) returned Phagocytosis inh -2.1, E-sel TNF inh -7.3, SDO1 yeast rescue -0.19, sEH inh -38.4, sEH activator 37.9* and cytoskel mod 0.6.
Cc1ccc(NC(=O)CSc2nc3ccccc3c3nc(CCc4c(C)n[nH]c4C)nn23)cc1F was read as Phagocytosis inh 0.4, E-sel TNF inh 82.3*, SDO1 yeast rescue 0.34, sEH inh -4.4, sEH activator 1.7 and cytoskel mod 3.5.
`Cc1cc2nc(-c3ccc(SCc4ccc(C#N)cc4)nc3)[nH]c2cc1C` gave E-sel TNF inh 90.1*, SDO1 yeast rescue -0.94, sEH inh 59.3, sEH activator -58.4 and cytoskel mod -9.0.
`CCCOc1ccc(C2c3c(oc4ccccc4c3=O)C(=O)N2CCCN2CCOCC2)cc1` (stereo unspecified) gave Phagocytosis inh 3.1, E-sel TNF inh -13.9, SDO1 yeast rescue 0.07 and cytoskel mod -32.4.
Screening CCCn1c(SCC(=O)N2c3ccccc3Sc3ccccc32)nc2c1c(=O)n(C)c(=O)n2C returned Phagocytosis inh -1.9, E-sel TNF inh 64.8*, SDO1 yeast rescue -1.76, sEH inh 5.5, sEH activator -5.8 and cytoskel mod 13.3.
CC(C)Cn1c(-c2cccs2)nc2ccccc21 was read as Phagocytosis inh -1.1, E-sel TNF inh 84.8*, SDO1 yeast rescue -0.85, sEH inh -1.6, sEH activator 0.3 and cytoskel mod -8.5.
`CC1Nc2ccccc2C(=O)N1NS(=O)(=O)c1ccccc1` (stereo unspecified) gave Phagocytosis inh -6.0, E-sel TNF inh -26.9 and SDO1 yeast rescue 0.38.
For CCOc1ccccc1C(=O)N1CCCCC1C (stereo unspecified) the results were Phagocytosis inh -1.4, E-sel TNF inh -8.4, SDO1 yeast rescue 0.17, sEH inh -3.1, sEH activator 5.3 and cytoskel mod 17.5.
Screening COCCNc1cc(N)c([N+](=O)[O-])cc1[N+](=O)[O-] returned Phagocytosis inh -3.4 and SDO1 yeast rescue 0.55.
`O=C(N/N=C/c1ccc(O)cc1)c1csc2ccccc12` gave E-sel TNF inh -15.6, SDO1 yeast rescue 0.33, sEH inh 84.1*, sEH activator -84.0 and cytoskel mod 14.8.
For CCOC(=O)C1CCN(c2c(NCCN3CCN(c4ccccc4)CC3)c(=O)c2=O)CC1 the results were Phagocytosis inh -0.4, SDO1 yeast rescue 1.33, sEH inh 3.1, sEH activator -3.2 and cytoskel mod 1.1.
O=S(=O)(NCC(c1ccco1)N1CCN(c2ccccc2)CC1)c1ccc(F)cc1 (stereo unspecified) was read as Phagocytosis inh -8.2, E-sel TNF inh 68.7* and SDO1 yeast rescue -0.76.
CCCC(=O)Nc1ccc(Cl)c(NC(=O)CC)c1 was read as Phagocytosis inh -0.2, E-sel TNF inh -41.0, SDO1 yeast rescue 0.39, sEH inh -8.5, sEH activator 10.8 and cytoskel mod inconclusive.
`CCS(=O)(=O)NCC(c1ccco1)N1CCN(c2ccccc2)CC1` (stereo unspecified) gave Phagocytosis inh -1.4, E-sel TNF inh 70.4* and SDO1 yeast rescue -0.24.
For O=C(c1ccccc1)N(Cc1ccccc1)c1ccccn1 the results were Phagocytosis inh -0.6, SDO1 yeast rescue 0.16, sEH inh -5.3, sEH activator 7.1 and cytoskel mod -10.0.
For Cc1nc(=O)c(-c2ccccc2)c(C)n1-c1ccc(S(N)(=O)=O)cc1 the results were Phagocytosis inh -3.1, E-sel TNF inh 99.9*, SDO1 yeast rescue 0.1, sEH inh -10.8, sEH activator 12.4 and cytoskel mod -9.0.
Screening CCOC(=O)Cc1csc(NC(=S)NC(=O)c2cccc([N+](=O)[O-])c2)n1 returned Phagocytosis inh -3.8 and SDO1 yeast rescue -0.65.
`CCc1cc(C(=O)Nc2ccccc2)cs1` gave Phagocytosis inh -2.5, E-sel TNF inh 62.7* and SDO1 yeast rescue -0.81.
CC(C)OP(=O)(OC(C)C)C(NC(=O)c1ccc(Br)cc1)c1ccccc1 (stereo unspecified) was read as SDO1 yeast rescue -0.84 and cytoskel mod -1.8.
O=C(Nc1cccc(Br)c1)c1ccc(Cl)c(S(=O)(=O)N2CCOCC2)c1 was read as E-sel TNF inh -3.7, SDO1 yeast rescue -0.67, sEH inh 95.0*, sEH activator -94.7 and cytoskel mod 1.2.
For O=C(NC12CC3CC(CC(C3)C1)C2)N1CCC(O)(c2ccc3c(c2)OCO3)CC1 the results were Phagocytosis inh 2.9, E-sel TNF inh -1.7, SDO1 yeast rescue -1, sEH inh 88.2*, sEH activator -88.5 and cytoskel mod 17.3.
Screening CCC/C=N/NC(=O)c1[nH]c2c([N+](=O)[O-])cccc2c1C returned Phagocytosis inh -6.8 and SDO1 yeast rescue 1.9.
`Cc1ccc(CNC(=O)Cn2ccc3ccccc3c2=O)o1` gave Phagocytosis inh -0.5, SDO1 yeast rescue 0.14 and cytoskel mod 35.8*.
Screening COCCNC(=O)C1CCC(Cn2c(=S)[nH]c3ccccc3c2=O)CC1 (stereo unspecified) returned Phagocytosis inh -2.9, E-sel TNF inh -2.1, SDO1 yeast rescue 1.2, sEH inh 57.6, sEH activator -57.8 and cytoskel mod -1.9.
Cc1cc(C)cc(NC(=O)c2ccc([N+](=O)[O-])o2)c1 was read as E-sel TNF inh 75.8*.

Source: PubChem (several laboratories)
